The source of these data is PubChem BioAssay (NCI).

About 83,000 compounds went through this panel and 20% of them were active in at least one assay; those are over-represented in the sample as a whole.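 Note: values are percent growth. 100 is the growth of untreated cells, values between 100 and 0 indicate rising inhibition; between -100 and 0 indicates cell death.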 Values without a mark were called inactive. Activity calls are given as the source filed them. Rule for the calls: active = growth percent below 10; inactive = the rest.

Some test systems named below: HCT-15 colon; HT29 colon; SNB-75 CNS; SNB-19 CNS; U251 CNS; PC-3 prostate; SK-MEL-5 melanoma; UACC-62 melanoma; SK-MEL-28 melanoma; LOX IMVI melanoma.
Common to all, as to assay: NCI-60 one-dose screen, 48 h (100 = growth as untreated, 0 = no growth, -100 = all killed)
Holding throughout (details): 10 µM unless noted

For the compound `Cc1ccccc1NC(=NCCCN1CC1)Nc1ccccc1C`, the growth with HCT-15 colon is 96%; in the assay with HT29 colon, 75.5%; with SNB-75 CNS it was 100%; in the assay with SNB-19 CNS, 96.8%; in the assay on U251 CNS, 91.5%; in the assay with PC-3 prostate it was 74.4%. Also, the growth in the assay on SK-MEL-5 melanoma is 98%; with UACC-62 melanoma, 105%; in the assay with SK-MEL-28 melanoma, 111%.
As for `CS(=O)(=O)CCN1CC2CCCC(C2)C1`, the growth in the assay on HCT-15 colon is 99.5%; in the assay on HT29 colon, 96.7%; in the assay with SNB-75 CNS it was 94.1%; in the assay on SNB-19 CNS, 99.8%; in the assay on U251 CNS it was 101%; in the assay on PC-3 prostate it was 90.1%. Moreover, the values for the growth with SK-MEL-5 melanoma, with UACC-62 melanoma and in the assay on SK-MEL-28 melanoma were 104%, 102% and 105%, respectively.
For `Fc1ccc2c(c1)c(-c1nc(-c3c[nH]c4ncccc34)cs1)cn2CCN1CCOCC1`, the growth with HCT-15 colon was 27.2%; in the assay on HT29 colon, 47.7%; in the assay with SNB-75 CNS it was 32.9%; in the assay with SNB-19 CNS, 63.7%; with U251 CNS it was 51.7%; with PC-3 prostate it was 23.3%. The growth in the assay with SK-MEL-5 melanoma is 32.2%; with LOX IMVI melanoma it was 56.7%; in the assay on SK-MEL-28 melanoma, 75.8%.
In the case of `CC[C@H](C)[C@H](NC(=O)C12C3C4C1C1C2C3C41NC)C(=O)N(C)[C@H](C[C@@H](OC(C)=O)c1nc(C(=O)N[C@@H](Cc2ccccc2)C[C@H](C)C(=O)OC)cs1)C(C)C` (some centres not stated), the growth in the assay with HCT-15 colon was 18.4%; with HT29 colon it was 2.58% (active); in the assay with SNB-75 CNS, 31.4%; in the assay with SNB-19 CNS, 49.6%; with U251 CNS, 11.6%; with PC-3 prostate it was 21.2%. Besides, the growth is 3.34% (active) in the assay with SK-MEL-5 melanoma, 15.7% in the assay with LOX IMVI melanoma and 58.1% in the assay on SK-MEL-28 melanoma.
In the case of `Cn1cc(-c2csc(-c3cn(CCCCN4CCCCC4)c4ccc(F)cc34)n2)c2cccnc21`, the growth in the assay on HCT-15 colon is 76%; with HT29 colon it was -73.5% (active); with SNB-75 CNS it was 68.8%; with SNB-19 CNS, 87.1%; with U251 CNS it was 80.7%; in the assay on PC-3 prostate, 68.4%. For the same compound, the values for the growth in the assay with SK-MEL-5 melanoma, in the assay with LOX IMVI melanoma and in the assay with SK-MEL-28 melanoma were -100% (active), 75.9% and -78.2% (active), respectively.
For the compound `COc1ccc2c(c1)c(-c1nc(-c3c[nH]c4ncccc34)cs1)cn2CCCCN1CCCCC1`, the growth with HCT-15 colon was -76.7% (active); with HT29 colon it was -72.4% (active); with SNB-75 CNS, -75.4% (active); with SNB-19 CNS, -71.1% (active); in the assay on U251 CNS it was -75.3% (active); in the assay with PC-3 prostate, -79% (active). In addition, the values for the growth in the assay with SK-MEL-5 melanoma, in the assay with LOX IMVI melanoma and with SK-MEL-28 melanoma were -81.3% (active), -83.1% (active) and -85.1% (active), respectively.
Turning to `COc1ccc2c(c1)c(-c1nc(-c3cn(C)c4ncccc34)cs1)cn2CCN1CCOCC1`, the growth in the assay with HCT-15 colon is 20.9%; with HT29 colon it was 25.9%; with SNB-75 CNS, 63.3%; in the assay with SNB-19 CNS it was 33.1%; in the assay on U251 CNS, 28.2%; with PC-3 prostate, 17.6%. Also, the growth was 30.7% in the assay with SK-MEL-5 melanoma, 32.5% in the assay with LOX IMVI melanoma and 56.1% in the assay on SK-MEL-28 melanoma.
With `COC(=O)CCc1c[nH]c2ccc(N(CCCl)CCCl)cc12`, the growth is 64.9% in the assay on HCT-15 colon; 59.3% in the assay with HT29 colon; 49% in the assay on SNB-75 CNS; 54% with SNB-19 CNS; 40.1% in the assay with U251 CNS; 65.3% in the assay with PC-3 prostate. For the same compound, the growth was 52% in the assay on SK-MEL-5 melanoma, 49.3% with UACC-62 melanoma and 91.1% with SK-MEL-28 melanoma.
In the case of `Fc1ccc2c(c1)c(-c1nc(-c3c[nH]c4ncccc34)cs1)cn2CCCCN1CCCCC1`, the growth in the assay on HCT-15 colon is -72% (active); in the assay on HT29 colon, -97% (active); with SNB-75 CNS, -70.5% (active); in the assay on SNB-19 CNS it was -88.5% (active); with U251 CNS, -87.7% (active); in the assay with PC-3 prostate it was -86.5% (active). Moreover, the figures for the growth in the assay on SK-MEL-5 melanoma, in the assay with LOX IMVI melanoma and in the assay on SK-MEL-28 melanoma were -83.1% (active), -79.3% (active) and -86.9% (active), respectively.
Regarding `COc1cc2c(cc1OCc1ccccc1)C(CC(C)C)=[N+](C)CC2`, the growth was 99.4% with HCT-15 colon; 63.3% in the assay on HT29 colon; 64.9% in the assay on SNB-75 CNS; 69% in the assay with SNB-19 CNS; 49.1% in the assay on U251 CNS; 62.8% in the assay on PC-3 prostate. For the same compound, the growth was 75.9% in the assay with SK-MEL-5 melanoma, 81.9% in the assay with UACC-62 melanoma and 95.1% in the assay with SK-MEL-28 melanoma.
`Cn1cc(-c2csc(-c3cn(CCN4CCOCC4)c4ccccc34)n2)c2cccnc21`: the growth was 46.5% with HCT-15 colon; 70.4% in the assay with HT29 colon; 74.5% with SNB-75 CNS; 84.4% in the assay with SNB-19 CNS; 67.3% in the assay with U251 CNS; 20.5% in the assay with PC-3 prostate. Moreover, the values for the growth with SK-MEL-5 melanoma, in the assay on LOX IMVI melanoma and with SK-MEL-28 melanoma were 17.6%, 67.1% and 78.2%, respectively.
Turning to `O=C([O][Hg][CH2]C1OCCOC1[CH2][Hg][O]C(=O)c1ccccc1)c1ccccc1` (configuration not stated), the growth was -79.5% (active) in the assay on HCT-15 colon; 83.6% in the assay on HT29 colon; 92.5% with SNB-75 CNS; 105% in the assay with SNB-19 CNS; 43% with U251 CNS; 70.5% in the assay with PC-3 prostate. Moreover, the growth with SK-MEL-5 melanoma is 93.1%; in the assay on UACC-62 melanoma, 106%; with SK-MEL-28 melanoma, -96.7% (active).
Turning to `CNC12C3C4C1C1C2C3C41C(=O)N[C@H](C(=O)N(C)[C@H](C[C@@H](OC(C)=O)c1nc(C(=O)N[C@@H](Cc2ccccc2)C[C@H](C)C(=O)OC)cs1)C(C)C)C1CC1` (some centres not stated), the growth in the assay on HCT-15 colon is 11.4%; with HT29 colon, -12.6% (active); with SNB-75 CNS it was 26.9%; in the assay with SNB-19 CNS, 33.4%; with U251 CNS, 10.1%; in the assay on PC-3 prostate it was 16.9%. Also, the growth in the assay on SK-MEL-5 melanoma was -54.4% (active); in the assay with UACC-62 melanoma it was 13.9%; in the assay with SK-MEL-28 melanoma, 62.3%.
